Results taken from PubChem BioAssay AID1508625 (Wald Lab, School of Medicine, Case Western Reserve …, 2021).

Assay: enhancers of NK cell killing of ovarian tumor cells, primary screen, imaging, OVCAR3, primary NK cells, calcein-AM imaging (AID 1508625);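 note: compound given to NK cells 16 h before adding targets at 1.5 to 1 ratio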
Details: OVCAR3 lysis by primary NK cells, at 5 µM; z-score: measured here: robust Z-score, single-point normalisation

| SMILES | corrected activity, negative = more killing | z-score |
| --- | --- | --- |
| Cc1ccc(OCCNC(=O)C2CCCCC2)cc1 | -4.66% | -2.59 |
| O=C(O)CSCCC(=O)Nc1ccc(F)cc1 | -7.17% | -1.93 |
| O=C(CSCc1ccccc1Cl)NCCc1ccc(Cl)cc1 | -1.86% | -0.502 |
| COc1cccc(C(=O)N2CCN(C(=O)c3ccccc3OC)CC2)c1 | -2.57% | -1.15 |
| Cc1cccc(OCC(=O)N2CCN(S(C)(=O)=O)CC2)c1 | -2.23% | -0.994 |
| COCCNC(=O)c1ccc2snnc2c1 | -3.88% | -1.16 |
| CC(=O)CC(O)(c1ccccc1)C(F)(F)F (centres undefined) | 0.173% | 0.0551 |
| CC1=C(C(=O)Nc2cccc(Cl)c2)C(c2cccc(Cl)c2)NC(=O)N1 (centres undefined) | -1.94% | -0.84 |
| O=C1C2C(c3ccc([N+](=O)[O-])cc3)OC3(C(=O)c4ccccc4C3=O)C2C(=O)N1c1ccc(Cl)cc1 (centres undefined) | -3.68% | -1.14 |
| CCN(C(=O)c1cc2cc3ccc(OC)cc3nc2o1)c1cccc(C(F)(F)F)c1 | -3.66% | -0.898 |
| COc1ccc(OC)c(C2Nc3ccccc3NC3=C2C(=O)CC(C)(C)C3)c1 (centres undefined) | -5.96% | -1.85 |
| O=C(CNC(=O)OCc1ccccc1)Oc1cc2oc(=O)c3c(c2cc1Cl)CCC3 | -2.23% | -0.829 |
